Experimental data from PubChem BioAssay AID1159580 (chemical genetic matrix, 2015).
Screen size: about 5,500 compounds; about 2,000 (36%) were called active. Another 18% or so got no clear call; they are omitted. Rule as the data show it: active = normalized growth mostly below about 0.91 (no sharp cut-off); inconclusive = no clear call, values can overlap the other calls; inactive = mostly above about 0.92. This is one part of the list.

Test: chemical genetic growth profiling, strain panel (AID 1159580);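 also: tested at 20 µM; growth read once vehicle control cultures reached saturation at 30 °C; 1 = growth at the plate median or of vehicle wells; lower values mean less growth of the strain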
Conditions: growth OD

Measured: normalized growth

COC(=O)c1c(C)cc(OC)cc1O
inactive: S. cerevisiae deletion strains, locus YJR075W, strain HOC1, hits give low values 0.974 | S. cerevisiae deletion strains, locus YKL009W, strain mrt4, hits give low values 0.964 | S. cerevisiae deletion strains, locus YKL068W, hits give low values 0.995 | S. cerevisiae deletion strains, locus YKL085W, strain MDH1 (second series), hits give low values 0.978 | S. cerevisiae deletion strains, locus YKL085W, strain MDH1, hits give low values 0.978 | S. cerevisiae deletion strains, locus YKL160W, strain elf1, hits give low values 0.971 | S. cerevisiae deletion strains, locus YKL190W, strain CNB1, hits give low values 0.991 | S. cerevisiae deletion strains, locus YKR001C, strain vps1, hits give low values 0.959 | S. cerevisiae deletion strains, locus YKR026C, strain gcn3, hits give low values 0.972 | S. cerevisiae deletion strains, locus YKR091W, strain srl3, hits give low values 0.974 | S. cerevisiae deletion strains, locus YLL001W, strain dnm1, hits give low values 0.973 | S. cerevisiae deletion strains, locus YLL026W, hits give low values 0.981 | S. cerevisiae deletion strains, locus YLL041C, strain sdh2, hits give low values 1 | S. cerevisiae deletion strains, locus YLR027C, strain aat2, hits give low values 0.967 | S. cerevisiae deletion strains, locus YLR039C, strain RIC1, hits give low values 0.995 | S. cerevisiae deletion strains, locus YLR058C, strain SHM2, hits give low values 0.998 | S. cerevisiae deletion strains, locus YLR102C, strain apc9, hits give low values 0.981 | S. cerevisiae deletion strains, locus YLR113W, strain HOG1, hits give low values 1.02 | S. cerevisiae deletion strains, locus YLR221C, strain rsa3, hits give low values 0.959 | S. cerevisiae deletion strains, locus YLR258W, strain gsy2, hits give low values 0.974 | S. cerevisiae deletion strains, locus YLR262C, strain YPT6 (second series), hits give low values 1.02 | S. cerevisiae deletion strains, locus YLR262C, strain YPT6, hits give low values 1.01 | S. cerevisiae deletion strains, locus YLR268W, strain sec22, hits give low values 0.989 | S. cerevisiae deletion strains, locus YLR320W, strain mms22, hits give low values 0.947 | S. cerevisiae deletion strains, locus YLR330W, strain CHS5, hits give low values 0.993 | S. cerevisiae deletion strains, locus YLR342W, strain FKS1 (second series), hits give low values 1 | S. cerevisiae deletion strains, locus YLR342W, strain FKS1, hits give low values 0.989 | S. cerevisiae deletion strains, locus YLR357W, strain rsc2, hits give low values 0.983 | S. cerevisiae deletion strains, locus YLR370C, strain arc18, hits give low values 0.986 | S. cerevisiae deletion strains, locus YLR371W, strain rom2, hits give low values 0.989 | S. cerevisiae deletion strains, locus YLR384C, strain iki3, hits give low values 0.976 | S. cerevisiae deletion strains, locus YLR418C, strain cdc73, hits give low values 0.941 | S. cerevisiae deletion strains, locus YML016C, strain PPZ1, hits give low values 0.982 | S. cerevisiae deletion strains, locus YML032C, strain rad52, hits give low values 0.976 | S. cerevisiae deletion strains, locus YML120C, strain ndi1, hits give low values 0.988 | S. cerevisiae deletion strains, locus YML124C, strain tub3, hits give low values 0.984 | S. cerevisiae deletion strains, locus YMR058W, strain fet3, hits give low values 0.978 | S. cerevisiae deletion strains, locus YMR078C, strain ctf18, hits give low values 0.981 | S. cerevisiae deletion strains, locus YMR125W, strain sto1, hits give low values 0.993 | S. cerevisiae deletion strains, locus YMR129W, hits give low values 0.993 | S. cerevisiae deletion strains, locus YMR205C, strain PFK2, hits give low values 0.95 | S. cerevisiae deletion strains, locus YMR223W, strain ubp8, hits give low values 0.971 | S. cerevisiae deletion strains, locus YMR231W, strain pep5, hits give low values 1 | S. cerevisiae deletion strains, locus YMR263W, strain SAP30, hits give low values 0.982 | S. cerevisiae deletion strains, locus YMR307W, strain GAS1, hits give low values 1.03 | S. cerevisiae deletion strains, locus YNL067W, strain RPL9B, hits give low values 0.994 | S. cerevisiae deletion strains, locus YNL071W, strain lat1, hits give low values 0.98 | S. cerevisiae deletion strains, locus YNL128W, strain TEP1, hits give low values 1.01 | S. cerevisiae deletion strains, locus YNL153C, strain GIM3, hits give low values 0.988 | S. cerevisiae deletion strains, locus YNL183C, strain NPR1, hits give low values 0.979 | S. cerevisiae deletion strains, locus YNL209W, strain ssb2, hits give low values 0.999 | S. cerevisiae deletion strains, locus YNL233W, strain BNI4, hits give low values 0.992 | S. cerevisiae deletion strains, locus YNL248C, strain rpa49, hits give low values 0.982 | S. cerevisiae deletion strains, locus YNL250W, strain rad50, hits give low values 0.979 | S. cerevisiae deletion strains, locus YNL271C, strain bni1, hits give low values 0.978 | S. cerevisiae deletion strains, locus YNL298W, strain CLA4, hits give low values 0.996 | S. cerevisiae deletion strains, locus YNL307C, strain MCK1, hits give low values 0.914 | S. cerevisiae deletion strains, locus YNL322C, strain KRE1 (second series), hits give low values 0.953 | S. cerevisiae deletion strains, locus YNL322C, strain KRE1, hits give low values 0.997 | S. cerevisiae deletion strains, locus YNR049C, strain mso1, hits give low values 0.998 | S. cerevisiae deletion strains, locus YNR052C, strain pop2, hits give low values 1 | S. cerevisiae deletion strains, locus YOL006C, strain TOP1, hits give low values 0.848 | S. cerevisiae deletion strains, locus YOL012C, strain htz1 0.923 | S. cerevisiae deletion strains, locus YOL147C, strain pex11, hits give low values 0.978 | S. cerevisiae deletion strains, locus YOR001W, strain rrp6, hits give low values 0.985 | S. cerevisiae deletion strains, locus YOR061W, strain CKA2, hits give low values 1.01 | S. cerevisiae deletion strains, locus YOR069W, strain VPS5, hits give low values 0.995 | S. cerevisiae deletion strains, locus YOR070C, strain gyp1, hits give low values 0.971 | S. cerevisiae deletion strains, locus YOR080W, strain dia2, hits give low values 0.982 | S. cerevisiae deletion strains, locus YOR083W, strain WHI5, hits give low values 0.96 | S. cerevisiae deletion strains, locus YOR106W, strain vam3, hits give low values 0.978 | S. cerevisiae deletion strains, locus YOR136W, strain idh2, hits give low values 0.995 | S. cerevisiae deletion strains, locus YOR144C, strain elg1, hits give low values 0.99 | S. cerevisiae deletion strains, locus YOR184W, strain ser1, hits give low values 0.922 | S. cerevisiae deletion strains, locus YOR231W, strain MKK1, hits give low values 1.03 | S. cerevisiae deletion strains, locus YOR265W, strain rbl2, hits give low values 0.965 | S. cerevisiae deletion strains, locus YOR270C, strain vph1, hits give low values 0.891 | S. cerevisiae deletion strains, locus YOR290C, strain snf2, hits give low values 0.977 | S. cerevisiae deletion strains, locus YOR316C, strain cot1, hits give low values 0.988 | S. cerevisiae deletion strains, locus YPL051W, strain arl3, hits give low values 0.954 | S. cerevisiae deletion strains, locus YPL055C, strain LGE1, hits give low values 1 | S. cerevisiae deletion strains, locus YPL078C, strain atp4, hits give low values 0.917 | S. cerevisiae deletion strains, locus YPL106C, strain sse1, hits give low values 0.929 | S. cerevisiae deletion strains, locus YPL240C, strain hsp82, hits give low values 0.974 | S. cerevisiae deletion strains, locus YPL241C, strain CIN2, hits give low values 0.994 | S. cerevisiae deletion strains, locus YPL256C, strain CLN2, hits give low values 1.03 | S. cerevisiae deletion strains, locus YPR119W, strain clb2, hits give low values 0.972 | S. cerevisiae deletion strains, locus YPR141C, strain kar3, hits give low values 0.98 | S. cerevisiae deletion strains, locus YPR163C, strain tif3, hits give low values 1 | S. cerevisiae deletion strains, locus YPR167C, strain met16, hits give low values 0.982 | S. cerevisiae deletion strains, strain wtn01, hits give low values 0.964 | S. cerevisiae strains, strain wild type, hits give low values 1
